Measurements published in PubChem BioAssay (Tox21).
Where “and” joins values, the source holds several entries; their conditions need not be identical. Identical values can stand only once. Records with an inconclusive call do not appear. Where a call stands in place of a potency, no number is given. Where a structure was tested more than once in an assay, its records may differ in their call. Calls of active or inactive are those of the source. Unless noted, calls follow the shape of the dose curve; as a rule, active = well fitted cell-killing curve with a large enough effect in the repeat runs (not every such curve was filed as active); inconclusive = weak or mixed curves, or effect the other way; inactive = no such curve, though single readings can be large or run the other way.

molecular target: Nuclear receptor subfamily 1 group I member 3 (Homo sapiens) (UniProt Q14994); assay: qHTS assay to identify small molecule agonists of the constitutive androstane receptor (CAR) signaling pathway (AID 1224839; active = well fitted activation curve with a large enough effect in the repeat runs; also: nearly all actives have a fitted effect of over 15% in size;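 as to activation: HepG2 cells stably carrying human CAR and a CYP2B6 luciferase reporter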); settings: HepG2 hCAR CYP2B6-luciferase, agonist mode, 24 h; series mostly up to 92.4 µM
Sequence (Q14994 whole entry, looked up): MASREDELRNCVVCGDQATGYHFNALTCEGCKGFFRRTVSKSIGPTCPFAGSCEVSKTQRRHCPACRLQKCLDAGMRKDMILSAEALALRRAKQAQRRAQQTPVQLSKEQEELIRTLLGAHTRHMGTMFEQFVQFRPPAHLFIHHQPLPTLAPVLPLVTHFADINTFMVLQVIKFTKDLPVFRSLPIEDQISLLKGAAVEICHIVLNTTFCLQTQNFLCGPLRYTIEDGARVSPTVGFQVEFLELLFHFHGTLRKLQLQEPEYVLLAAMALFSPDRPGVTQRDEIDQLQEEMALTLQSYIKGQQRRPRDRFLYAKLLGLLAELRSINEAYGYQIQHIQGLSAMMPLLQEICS
Method in brief: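 HepG2 cells stably expressing hCAR and a CYP2B6-2.2kb luciferase reporter were treated with compounds at 15 concentrations plus 0.75 uM PK11195 (final) for 24 h at 37 C; luminescence was read after ONE-Glo addition.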
Potency is read from the fitted curve at half-maximal effect.

Compound | Potency
Cc1cc(NS(=O)(=O)c2ccc(N)cc2)no1 | inactive
O=C1N=C(O)CN1/N=C/c1ccc(-c2ccc([N+](=O)[O-])cc2)o1 | inactive
CC(C)(N=C=O)c1cccc(C(C)(C)N=C=O)c1 | inactive
CCCCC/C=C\C/C=C\CCCCCCCC(=O)OC | inactive
CCCCCCCCCCCCN | inactive
Oc1ccc(OCc2ccccc2)cc1 | 23.8 µM (active)
CC1CC(OC(=O)c2ccccc2O)CC(C)(C)C1 (stereo unspecified) | inactive
CC1Cc2ccccc2N1NC(=O)c1ccc(Cl)c(S(N)(=O)=O)c1 (stereo unspecified) | inactive
CC(C)NCC(O)COc1cccc2ccccc12 (stereo unspecified) | inactive
Cc1cc(Cc2ccc(N)c(C)c2)ccc1N | 48.6 µM (active)
CN(C)c1ccc(C(=N)c2ccc(N(C)C)cc2)cc1 | inactive
CC(=O)CCc1ccccc1 | inactive
O=Nc1ccc(O)cc1 | inactive
CC1=C(CC(=O)O)c2cc(F)ccc2/C1=C\c1ccc(S(C)=O)cc1 (stereo unspecified) | 61.1 µM (active) and inactive
C/C=C(C)/C=C/C=C(C)C | inactive
COC(=O)c1ccc(C(=O)OC)cc1 | inactive
O=C(c1ccc(O)cc1)c1ccc(O)cc1O | 27.6 µM (active) and 54.5 µM (active)
CCCCC(CC)COC(=O)CCCCCCCC(=O)OCC(CC)CCCC (stereo unspecified) | inactive
COC(=O)Nc1nc2ccc(Sc3ccccc3)cc2[nH]1 | 4.33 µM (active)
CC1(C)CC(N=C=O)CC(C)(CN=C=O)C1 (stereo unspecified) | inactive
CC(C)(C)C1CCC(O)CC1 (stereo unspecified) | inactive
CCCCC(CC)COC(C)=O (stereo unspecified) | inactive
CC1COc2ccccc2N1C(=O)C(Cl)Cl (stereo unspecified) | 48.5 µM (active)
S=c1nc[nH]c2nc[nH]c12 | inactive

system: not listed separately; assay: qHTS assay to identify small molecule antagonists of the estrogen related receptor signaling pathway with the pleiotropic PPARgamma coactivator (PGC) from Tox21 10K library - cell viability counter screen (AID 1224840); settings: PGC/ERR reporter cells viability, CellTiter-Fluor, 17.5 h; series mostly up to 92.4 µM; also: nearly all actives have a fitted effect of over 40% in size
Method in brief: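 Readout: fluorescence intensity from CellTiter-Fluor after 30 min at 37 C/5% CO2. Preceded by 17.5 h treatment of PGC/ERR cells with DMSO-dissolved compounds, added 6 h post-seeding.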

Compound | Potency
Cc1cc(NS(=O)(=O)c2ccc(N)cc2)no1 | inactive
O=C1N=C(O)CN1/N=C/c1ccc(-c2ccc([N+](=O)[O-])cc2)o1 | 48.6 µM (active) and inactive
Nc1cc(-c2ccncc2)c[nH]c1=O | inactive
CC(C)(N=C=O)c1cccc(C(C)(C)N=C=O)c1 | inactive
CCCCC/C=C\C/C=C\CCCCCCCC(=O)OC | inactive
CCCCCCCCCCCCN | inactive and 12.2 µM (active)
Oc1ccc(OCc2ccccc2)cc1 | inactive
CCC(=O)O | inactive
CC1CC(OC(=O)c2ccccc2O)CC(C)(C)C1 (stereo unspecified) | inactive
CC1Cc2ccccc2N1NC(=O)c1ccc(Cl)c(S(N)(=O)=O)c1 (stereo unspecified) | inactive
O=[N+]([O-])C(CO)(CO)CO | inactive
CC(C)NCC(O)COc1cccc2ccccc12 (stereo unspecified) | inactive
Nc1c(S(=O)(=O)O)cc(Br)c2c1C(=O)c1ccccc1C2=O | inactive
Cc1cc(O)cc(C)c1Cl | inactive
Oc1c(Cl)cc(Cl)c(Cl)c1Cl | inactive
Cc1cc(Cc2ccc(N)c(C)c2)ccc1N | inactive
C=C1CC[C@H](O)CC1=C/C=C1\CCC[C@]2(C)[C@@H]([C@H](C)/C=C/[C@H](C)C(C)C)CC[C@@H]12 | inactive
CC(C)n1c(/C=C/[C@@H](O)C[C@@H](O)CC(=O)O)c(-c2ccc(F)cc2)c2ccccc21 | inactive
CCCCCCCCCC(=O)O | inactive
CN(C)c1ccc(C(=N)c2ccc(N(C)C)cc2)cc1 | 30.3 µM (active) and 20.9 µM (active)

Compound | Potency
CC(=O)CCc1ccccc1 | inactive
O=Nc1ccc(O)cc1 | inactive
CC1=C(CC(=O)O)c2cc(F)ccc2/C1=C\c1ccc(S(C)=O)cc1 (stereo unspecified) | inactive
COC(=O)c1ccccc1O | inactive
CCOC(=O)/C=C\C(=O)OCC | inactive
C/C=C(C)/C=C/C=C(C)C | inactive
Oc1ccc2ccccc2c1 | inactive
COC(=O)c1ccc(C(=O)OC)cc1 | 24.7 µM (active) and inactive
Clc1cc(Cl)c(Cl)cc1Cl | inactive
CC1(C)O[C@@H]2C[C@H]3[C@@H]4C[C@H](F)C5=CC(=O)CC[C@]5(C)[C@H]4[C@@H](O)C[C@]3(C)[C@]2(C(=O)CO)O1 | inactive
O=C(c1ccc(O)cc1)c1ccc(O)cc1O | inactive
CCCCC(CC)COC(=O)CCCCCCCC(=O)OCC(CC)CCCC (stereo unspecified) | 8.63 µM (active) and inactive
COC(=O)Nc1nc2ccc(Sc3ccccc3)cc2[nH]1 | inactive
CC1(C)CC(N=C=O)CC(C)(CN=C=O)C1 (stereo unspecified) | inactive
NCCc1ccc(O)c(O)c1 | inactive
CC(C)(C)C1CCC(O)CC1 (stereo unspecified) | inactive
CCCCC(CC)COC(C)=O (stereo unspecified) | inactive
CC1COc2ccccc2N1C(=O)C(Cl)Cl (stereo unspecified) | inactive
S=c1nc[nH]c2nc[nH]c12 | inactive

system: not listed separately; assay: qHTS assay to identify small molecule antagonists of the estrogen related receptor signaling pathway with the pleiotropic PPARgamma coactivator (PGC) from Tox21 10K library (AID 1224841; call rule not given here; also: actives are mostly falling curves and most rising ones were filed inactive; nearly all actives have a fitted effect of over 50% in size); settings: PGC/ERR reporter cell line, ONE-Glo luciferase, 18 h; series mostly up to 92.4 µM
Method in brief: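 One-Glo luminescence, measured after half an hour at room temperature, quantified reporter output of PGC/ERR cells. These had been plated at 2,000 per well, incubated 6 h, dosed with compounds in DMSO, then kept 18 h at 37 C.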

Compound | Potency
Nc1cc(-c2ccncc2)c[nH]c1=O | inactive
CC(C)(N=C=O)c1cccc(C(C)(C)N=C=O)c1 | 48.2 µM (active) and inactive
CC1Cc2ccccc2N1NC(=O)c1ccc(Cl)c(S(N)(=O)=O)c1 (stereo unspecified) | inactive
O=[N+]([O-])C(CO)(CO)CO | inactive
Oc1c(Cl)cc(Cl)c(Cl)c1Cl | 59.8 µM (active) and 54.5 µM (active)
CCCCCCCCCC(=O)O | inactive
CC(=O)CCc1ccccc1 | inactive
COC(=O)c1ccccc1O | inactive
CCOC(=O)/C=C\C(=O)OCC | inactive
Clc1cc(Cl)c(Cl)cc1Cl | inactive
CC1(C)O[C@@H]2C[C@H]3[C@@H]4C[C@H](F)C5=CC(=O)CC[C@]5(C)[C@H]4[C@@H](O)C[C@]3(C)[C@]2(C(=O)CO)O1 | inactive
CCCCC(CC)COC(=O)CCCCCCCC(=O)OCC(CC)CCCC (stereo unspecified) | 24.3 µM (active) and inactive
CCCCC(CC)COC(C)=O (stereo unspecified) | inactive
